Laboratory results published in PubChem BioAssay (EPA / NIEHS).
Results filed as inconclusive are left out. Active and inactive are the calls of the source. The calls were made as follows, unless noted: active = hit-call score of the fitted dose curve at least 0.9, where 1 is the maximum; inactive = score below 0.9.

Assays:
[1] = target: Glucocorticoid receptor (Homo sapiens) (UniProt P04150); assay: ATG_GR_TRANS: Attagene TRANS-FACTORIAL HepG2 Assay for human Glucocorticoid Receptor (GR) (AID 2282978; active = hit-call score of the fitted dose curve at least 0.9, where 1 is the maximum;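 also: activators score as hits since higher reporter transcript over DMSO is fitted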); details: HepG2 Attagene TRANS GR reporter, mRNA transcription
In short: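 HepG2 cells transiently transfected with multiplexed reporter units in which chimeric NR-GAL4 proteins drive GAL4-UAS reporters; 24 h compound exposure. Reporter mRNA measured by RT-PCR, 6-FAM labelling, HpaI digestion and capillary electrophoresis; gain-of-signal fitted versus DMSO.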

[2] = target: Oxysterols receptor LXR-alpha (Homo sapiens) (UniProt Q13133); assay: ATG_LXRa_TRANS: Attagene TRANS-FACTORIAL HepG2 Assay for human Liver X Receptor alpha (LXRa) (AID 2282980; active = hit-call score of the fitted dose curve at least 0.9, where 1 is the maximum); details: HepG2 Attagene TRANS reporter, LXRa transactivation
In short: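 Transient HepG2 transfectants, 24 h dosing, RT-PCR/CE mRNA reporter quantitation; gain-of-signal vs DMSO.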

[3] = target: Oxysterols receptor LXR-beta (Homo sapiens) (UniProt P55055); assay: ATG_LXRb_TRANS: Attagene TRANS-FACTORIAL HepG2 Assay for human Liver X Receptor beta (LXRb) (AID 2282981; active = hit-call score of the fitted dose curve at least 0.9, where 1 is the maximum); details: HepG2 Attagene TRANS GAL4-LXRb reporter, mRNA
In short: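 After 24 h chemical treatment of transfected HepG2 cells carrying exogenous NR-Gal4 chimeras, reporter mRNA was quantified by fluorescent RT-PCR and capillary electrophoresis; activity taken as increase over DMSO controls.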

[4] = target: Transcriptional activator Myb (Homo sapiens) (UniProt P10242); assay: ATG_Myb_CIS: Attagene CIS-FACTORIAL HepG2 Assay for human Myeloblastosis (Myb) Proto-Oncogene Transcription Factor (AID 2282986); details: HepG2 Attagene CIS-FACTORIAL Myb reporter transcription; actives raise or lower the signal
In short: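 HepG2 cells were transiently transfected with cis-regulated multiple reporter transcription units reflecting endogenous Myb activity, then exposed to compound for 24 hours. Reporter mRNA was measured by RT-PCR with capillary electrophoresis; bidirectional fitting versus DMSO baseline.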

[5] = target: Nuclear respiratory factor 1 (Homo sapiens) (UniProt Q16656); assay: ATG_NRF1_CIS: Attagene CIS-FACTORIAL HepG2 Assay for human Nuclear Respiratory Factor 1 (NRF1) Orphan Gene (AID 2282987); details: HepG2 NRF1 cis-element reporter, Attagene multiplex; actives raise or lower the signal
In short: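 HepG2 cells transiently transfected with multiple reporter transcription units under cis-regulatory promoter control, so endogenous transcription-factor activity is read. After 24 h compound exposure, reporter mRNA quantified by RT-PCR, fluorescent labelling, HpaI digestion and capillary electrophoresis; bidirectional fitting versus DMSO.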

[6] = ATG_NFI_CIS: Attagene CIS-FACTORIAL HepG2 Assay for human Nuclear Factor I (NFI) (AID 2282989); details: HepG2 cis-regulatory reporter, NFI response element transcription; actives raise or lower the signal
In short: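 HepG2 cells transiently transfected with cis-element-driven multiplexed reporter transcription units, dosed for 24 h. Reporter mRNA quantified by RT-PCR, fluorescent labelling, HpaI digestion and capillary electrophoresis; bidirectional fit versus DMSO baseline.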

[7] = ATG_NF_kB_CIS: Attagene CIS-FACTORIAL HepG2 Assay for human Nuclear Factor Kappa B (NF-kB) (AID 2282991); details: HepG2 Attagene cis-factorial NF-kB reporter mRNA; actives raise or lower the signal
In short: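 HepG2 cells transiently transfected with multiplexed cis-element reporter units measuring endogenous transcription factor activity; reporter mRNA read 24 h after dosing by RT-PCR, fluorescent labelling, HpaI digestion and capillary electrophoresis. Bidirectional fit against DMSO baseline.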

[8] = ATG_NRF2_ARE_CIS: Attagene CIS-FACTORIAL HepG2 Assay for human Nuclear Factor Erythroid 2 Related Factor 2 (NFR2) response to Antioxidant Response Elements (ARE) (AID 2282992); details: HepG2 Attagene ARE/NRF2 reporter, transcription factor activity; actives raise or lower the signal;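 as to AC50: reporter mRNA level measured by RT-PCR and capillary electrophoresis fluorescence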
In short: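 Fluorescence intensity of reporter-specific cDNA fragments, separated by capillary electrophoresis, reflects mRNA induction in transfected HepG2 cells at 24 h. Activity is fitted bidirectionally, DMSO serving as baseline.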

[9] = ATG_Oct_MLP_CIS: Attagene CIS-FACTORIAL HepG2 Assay for human Octamer-Binding Transcription Factor (Oct) (AID 2282993); details: HepG2 Attagene cis-factorial Oct reporter, mRNA; actives raise or lower the signal
In short: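 HepG2 cells transiently transfected with cis-promoter-driven multiplexed reporter transcription units, dosed for 24 h. Reporter mRNA quantified by RT-PCR, fluorescent labelling, HpaI digestion and capillary electrophoresis; bidirectional fits versus DMSO baseline.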

[10] = ATG_M_06_TRANS: Attagene TRANS-FACTORIAL HepG2 Assay for M06 Transcription Factor (Internal Marker) (AID 2282983; active = hit-call score of the fitted dose curve at least 0.9, where 1 is the maximum;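 also: reporter transcript level by RT-PCR then capillary electrophoresis fluorescence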); details: HepG2 Attagene TRANS M06 internal marker reporter
In short: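 Human liver HepG2 cells bearing transiently transfected chimeric NR-GAL4 reporter units were treated with chemicals for 24 h. Total RNA was reverse-transcribed, reporter sequences amplified and labelled, then quantified by capillary electrophoresis. Activity was fitted upward relative to DMSO.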

[11] = ATG_M_32_TRANS: Attagene TRANS-FACTORIAL HepG2 Assay for M32 Transcription Factor (Internal Marker) (AID 2282984; active = hit-call score of the fitted dose curve at least 0.9, where 1 is the maximum;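 also: transcript level of a background control reporter unit measured by RT-PCR and capillary electrophoresis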); details: HepG2 Attagene TRANS M32 internal marker reporter
In short: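 Internal background reporter in transfected HepG2: after 24 h chemical exposure, RNA reverse-transcribed, reporter cDNA amplified, fluorescently labelled and HpaI-cut, then sized by capillary electrophoresis. Gain of signal fitted against DMSO control.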

[12] = target: Nuclear receptor subfamily 4 group A member 2 (Homo sapiens) (UniProt P43354); assay: ATG_NURR1_TRANS: Attagene TRANS-FACTORIAL HepG2 Assay for human Nuclear Receptor Related Protein 1 (NURR1) (AID 2282985; active = hit-call score of the fitted dose curve at least 0.9, where 1 is the maximum); details: HepG2 Attagene TRANS reporter, mRNA readout
In short: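 Reporter transcript induction, measured by RT-PCR with fluorescent labelling, HpaI digestion and capillary electrophoresis, after 24 hr dosing of human HepG2 cells transiently expressing an exogenous NR-Gal4 fusion with GAL4-UAS-driven reporters; DMSO as baseline.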

[13] = target: Myc proto-oncogene protein (Homo sapiens) (UniProt P01106); assay: ATG_Myc_CIS: Attagene CIS-FACTORIAL HepG2 Assay for human Myelocytomatosis (Myc) Proto-Oncogene Transcription Factor (AID 2282990); details: HepG2, Attagene cis-reporter transcription factor activity; actives raise or lower the signal
In short: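 Cells of the HepG2 human liver line bear multiple cis-driven reporter transcription units. Reporter mRNA after 24 h exposure is reverse-transcribed, amplified, labelled and resolved by capillary electrophoresis, with gain- or loss-of-signal fitting relative to DMSO.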

[14] = target: Cellular tumor antigen p53 (Homo sapiens) (UniProt P04637); assay: ATG_p53_CIS: Attagene CIS-FACTORIAL HepG2 Assay for human p53 Transcription Factor (AID 2282994); details: HepG2 p53 cis-element reporter, Attagene mRNA; actives raise or lower the signal
In short: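 Transiently transfected HepG2 (multiple cis reporter transcription units); exposure 24 h; reporter RNA via RT-PCR, 6-FAM extension, 2 h HpaI digest at 37 C, CE detection; DMSO baseline.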

[15] = target: Bile acid receptor (Homo sapiens) (UniProt Q96RI1); assay: ATG_FXR_TRANS: Attagene TRANS-FACTORIAL HepG2 Assay for Farnesoid X Receptor (FXR) (AID 2282979; active = hit-call score of the fitted dose curve at least 0.9, where 1 is the maximum;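 also: hits raise reporter mRNA above DMSO so AC50 marks FXR activation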); details: HepG2 Attagene TRANS FXR-GAL4 reporter transcription
In short: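 Chimeric FXR-GAL4 activity in transiently transfected human HepG2 liver cells is scored as induction of reporter mRNA after 24 h of dosing. Detection uses RT-PCR with fluorescent labelling and capillary electrophoresis, with DMSO serving as baseline.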

[16] = target: Hepatocyte nuclear factor 4-alpha (Homo sapiens) (UniProt P41235); assay: ATG_HNF4a_TRANS: Attagene TRANS-FACTORIAL HepG2 Assay for human Hepatocyte Nuclear Factor 4 alpha (HNF4a) (AID 2282982; active = hit-call score of the fitted dose curve at least 0.9, where 1 is the maximum); details: HepG2 HNF4a transactivation reporter, mRNA readout
In short: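 Activity of an exogenous HNF4a–Gal4 fusion scored as induced GAL4-UAS reporter transcripts after 24 h chemical exposure of transfected human HepG2 cells. Read-out via RT-PCR with 6-FAM labelling and capillary electrophoresis; rise over DMSO baseline.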

[17] = BSK_3C_TissueFactor: BioMAP Diversity Plus: 3C Assay for Tissue Factor Biomarker Activity (AID 2282997); details: BioMAP 3C HUVEC, tissue factor biomarker readout; actives raise or lower the signal
In short: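 Cells used were primary human umbilical vein endothelial cells. They were dosed with chemical, and after 24 h Tissue Factor was quantified by ELISA. Curves were fitted bidirectionally with DMSO as baseline.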

[18] = BSK_3C_uPAR: BioMAP Diversity Plus: 3C Assay for Urokinase-type plasminogen activator receptor (uPAR) Biomarker Activity (AID 2282998); details: BioMAP 3C HUVEC, uPAR biomarker ELISA; actives raise or lower the signal
In short: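 Human umbilical vein endothelial primary cells were exposed to test chemical for 24 h. Cell-surface uPAR was then quantified by ELISA, and responses were fitted bidirectionally against DMSO as negative control and baseline.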

[19] = BSK_3C_VCAM1: BioMAP Diversity Plus: 3C Assay for Vascular cell adhesion molecule 1 (VCAM1) Biomarker Activity (AID 2282999); details: BioMAP 3C HUVEC, VCAM1 ELISA, cytokine-stimulated; actives raise or lower the signal
In short: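 Activity fitted in both directions relative to DMSO, with ELISA measurement of the surface marker on primary HUVEC (3C) at 24 h post-treatment; parallel SRB staining (0.1% SRB, TCA-fixed, 560 nm) flagged overt cytotoxicity.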

Measured: AC50

Bile acid receptor (Homo sapiens), sequence (Q96RI1 whole entry, looked up, the tested form may be a part): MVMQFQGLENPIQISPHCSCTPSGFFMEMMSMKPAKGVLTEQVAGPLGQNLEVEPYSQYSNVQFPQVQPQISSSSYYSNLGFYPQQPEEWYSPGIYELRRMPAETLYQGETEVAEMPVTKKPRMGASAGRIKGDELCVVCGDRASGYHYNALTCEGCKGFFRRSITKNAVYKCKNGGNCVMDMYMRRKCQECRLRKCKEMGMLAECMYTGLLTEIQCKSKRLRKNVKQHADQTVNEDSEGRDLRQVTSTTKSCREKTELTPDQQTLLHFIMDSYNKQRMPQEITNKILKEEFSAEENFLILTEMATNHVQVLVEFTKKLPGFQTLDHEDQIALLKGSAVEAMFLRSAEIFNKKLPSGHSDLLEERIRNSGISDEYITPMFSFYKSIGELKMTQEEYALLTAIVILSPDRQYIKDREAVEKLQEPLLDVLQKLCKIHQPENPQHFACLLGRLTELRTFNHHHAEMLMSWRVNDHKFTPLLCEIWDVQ
Hepatocyte nuclear factor 4-alpha (Homo sapiens), sequence (P41235 whole entry, looked up, the tested form may be a part): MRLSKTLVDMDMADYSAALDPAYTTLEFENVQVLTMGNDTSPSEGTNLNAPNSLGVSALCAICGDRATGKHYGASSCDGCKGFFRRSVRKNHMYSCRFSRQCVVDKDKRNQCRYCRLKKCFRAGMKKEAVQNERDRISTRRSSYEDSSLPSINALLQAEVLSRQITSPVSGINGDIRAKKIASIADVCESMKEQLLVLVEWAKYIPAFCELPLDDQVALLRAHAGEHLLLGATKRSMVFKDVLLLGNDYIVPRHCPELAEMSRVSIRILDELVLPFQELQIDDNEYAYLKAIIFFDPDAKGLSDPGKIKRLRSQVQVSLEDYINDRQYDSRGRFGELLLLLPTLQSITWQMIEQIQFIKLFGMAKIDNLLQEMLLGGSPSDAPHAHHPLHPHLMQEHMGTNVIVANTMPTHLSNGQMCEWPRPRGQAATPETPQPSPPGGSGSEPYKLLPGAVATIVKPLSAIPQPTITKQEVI
Transcriptional activator Myb (Homo sapiens), sequence (P10242 whole entry, looked up): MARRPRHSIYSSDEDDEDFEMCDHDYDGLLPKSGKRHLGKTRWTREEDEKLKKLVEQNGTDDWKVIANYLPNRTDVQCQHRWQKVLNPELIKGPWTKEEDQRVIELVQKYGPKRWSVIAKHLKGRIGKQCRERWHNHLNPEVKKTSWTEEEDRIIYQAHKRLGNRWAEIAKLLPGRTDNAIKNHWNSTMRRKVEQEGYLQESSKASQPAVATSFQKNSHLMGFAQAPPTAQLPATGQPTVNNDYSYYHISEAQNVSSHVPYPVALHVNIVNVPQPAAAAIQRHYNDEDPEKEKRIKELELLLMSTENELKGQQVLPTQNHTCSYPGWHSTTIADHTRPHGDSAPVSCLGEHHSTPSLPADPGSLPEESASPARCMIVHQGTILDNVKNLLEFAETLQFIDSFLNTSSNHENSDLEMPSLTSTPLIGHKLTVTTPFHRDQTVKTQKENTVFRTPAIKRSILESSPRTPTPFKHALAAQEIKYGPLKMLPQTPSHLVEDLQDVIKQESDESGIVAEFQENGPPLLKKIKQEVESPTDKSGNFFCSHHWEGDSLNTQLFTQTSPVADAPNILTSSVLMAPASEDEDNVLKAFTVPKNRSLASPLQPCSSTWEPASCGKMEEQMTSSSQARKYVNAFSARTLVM
Glucocorticoid receptor (Homo sapiens), sequence (P04150 whole entry, looked up, the tested form may be a part): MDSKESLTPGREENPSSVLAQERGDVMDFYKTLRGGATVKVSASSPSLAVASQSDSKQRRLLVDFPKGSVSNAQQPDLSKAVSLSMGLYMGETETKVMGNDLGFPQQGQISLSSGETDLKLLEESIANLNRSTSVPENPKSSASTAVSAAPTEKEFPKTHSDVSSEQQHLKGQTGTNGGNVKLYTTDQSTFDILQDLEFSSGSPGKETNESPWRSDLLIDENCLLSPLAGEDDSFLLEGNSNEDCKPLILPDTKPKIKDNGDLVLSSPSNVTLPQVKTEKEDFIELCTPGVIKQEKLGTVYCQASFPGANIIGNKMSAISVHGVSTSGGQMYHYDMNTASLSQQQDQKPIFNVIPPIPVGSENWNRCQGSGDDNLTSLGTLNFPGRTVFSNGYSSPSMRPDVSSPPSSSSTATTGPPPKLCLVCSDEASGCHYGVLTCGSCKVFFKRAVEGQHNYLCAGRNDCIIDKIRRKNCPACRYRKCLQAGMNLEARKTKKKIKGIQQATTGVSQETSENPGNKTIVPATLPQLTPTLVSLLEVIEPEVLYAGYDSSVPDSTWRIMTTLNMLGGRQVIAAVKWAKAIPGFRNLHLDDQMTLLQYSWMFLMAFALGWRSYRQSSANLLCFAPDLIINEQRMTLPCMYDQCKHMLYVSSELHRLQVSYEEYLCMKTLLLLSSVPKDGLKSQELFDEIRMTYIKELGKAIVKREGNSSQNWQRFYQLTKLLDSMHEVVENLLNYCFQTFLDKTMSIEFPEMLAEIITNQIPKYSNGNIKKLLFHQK
Oxysterols receptor LXR-beta (Homo sapiens), sequence (P55055 whole entry, looked up, the tested form may be a part): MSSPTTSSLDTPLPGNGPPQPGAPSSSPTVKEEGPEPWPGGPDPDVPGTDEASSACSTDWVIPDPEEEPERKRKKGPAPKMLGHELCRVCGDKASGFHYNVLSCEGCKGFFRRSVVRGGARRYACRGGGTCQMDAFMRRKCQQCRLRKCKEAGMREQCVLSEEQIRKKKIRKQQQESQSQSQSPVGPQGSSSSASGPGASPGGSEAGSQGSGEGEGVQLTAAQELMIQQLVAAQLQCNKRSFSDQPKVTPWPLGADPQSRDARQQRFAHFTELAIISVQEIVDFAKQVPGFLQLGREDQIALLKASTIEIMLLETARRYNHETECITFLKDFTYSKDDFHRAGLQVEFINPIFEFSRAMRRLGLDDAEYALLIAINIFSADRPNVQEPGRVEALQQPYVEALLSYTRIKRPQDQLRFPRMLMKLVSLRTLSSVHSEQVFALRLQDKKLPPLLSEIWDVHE
Oxysterols receptor LXR-alpha (Homo sapiens), sequence (Q13133 whole entry, looked up): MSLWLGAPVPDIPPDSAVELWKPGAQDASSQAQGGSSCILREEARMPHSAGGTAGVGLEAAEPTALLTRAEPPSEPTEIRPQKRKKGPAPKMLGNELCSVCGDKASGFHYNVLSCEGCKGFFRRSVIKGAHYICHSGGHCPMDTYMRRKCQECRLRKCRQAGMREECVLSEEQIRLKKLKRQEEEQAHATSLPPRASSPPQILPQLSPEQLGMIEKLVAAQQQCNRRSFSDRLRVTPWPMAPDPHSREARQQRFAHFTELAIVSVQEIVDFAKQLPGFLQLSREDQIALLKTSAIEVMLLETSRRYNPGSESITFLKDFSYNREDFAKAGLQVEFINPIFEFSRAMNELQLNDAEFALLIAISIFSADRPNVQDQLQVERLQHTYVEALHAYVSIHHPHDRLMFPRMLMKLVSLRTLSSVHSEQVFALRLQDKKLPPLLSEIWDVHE
Cellular tumor antigen p53 (Homo sapiens), sequence (P04637 whole entry, looked up): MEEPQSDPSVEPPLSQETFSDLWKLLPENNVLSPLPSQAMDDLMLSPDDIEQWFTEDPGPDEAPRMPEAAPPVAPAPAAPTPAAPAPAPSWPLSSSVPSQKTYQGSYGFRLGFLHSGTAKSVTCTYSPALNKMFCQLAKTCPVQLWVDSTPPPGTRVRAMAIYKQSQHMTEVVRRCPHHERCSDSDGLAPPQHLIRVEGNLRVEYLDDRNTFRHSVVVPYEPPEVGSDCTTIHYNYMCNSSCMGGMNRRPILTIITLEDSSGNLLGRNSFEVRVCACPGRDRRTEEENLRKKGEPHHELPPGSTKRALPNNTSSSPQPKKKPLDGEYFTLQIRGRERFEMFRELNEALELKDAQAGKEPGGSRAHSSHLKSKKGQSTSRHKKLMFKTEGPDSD
Myc proto-oncogene protein (Homo sapiens), sequence (P01106 whole entry, looked up): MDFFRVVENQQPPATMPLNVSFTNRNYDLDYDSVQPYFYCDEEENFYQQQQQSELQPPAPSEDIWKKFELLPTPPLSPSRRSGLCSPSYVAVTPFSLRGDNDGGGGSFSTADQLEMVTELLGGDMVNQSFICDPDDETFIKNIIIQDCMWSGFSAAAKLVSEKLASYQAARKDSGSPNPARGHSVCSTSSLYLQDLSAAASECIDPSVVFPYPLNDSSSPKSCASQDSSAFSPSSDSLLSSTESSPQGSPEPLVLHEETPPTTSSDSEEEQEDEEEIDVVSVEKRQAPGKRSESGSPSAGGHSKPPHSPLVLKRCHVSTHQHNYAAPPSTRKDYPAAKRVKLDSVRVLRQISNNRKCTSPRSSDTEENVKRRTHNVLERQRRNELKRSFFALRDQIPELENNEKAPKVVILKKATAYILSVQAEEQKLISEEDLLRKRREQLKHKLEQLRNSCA
Nuclear respiratory factor 1 (Homo sapiens), sequence (Q16656 whole entry, looked up): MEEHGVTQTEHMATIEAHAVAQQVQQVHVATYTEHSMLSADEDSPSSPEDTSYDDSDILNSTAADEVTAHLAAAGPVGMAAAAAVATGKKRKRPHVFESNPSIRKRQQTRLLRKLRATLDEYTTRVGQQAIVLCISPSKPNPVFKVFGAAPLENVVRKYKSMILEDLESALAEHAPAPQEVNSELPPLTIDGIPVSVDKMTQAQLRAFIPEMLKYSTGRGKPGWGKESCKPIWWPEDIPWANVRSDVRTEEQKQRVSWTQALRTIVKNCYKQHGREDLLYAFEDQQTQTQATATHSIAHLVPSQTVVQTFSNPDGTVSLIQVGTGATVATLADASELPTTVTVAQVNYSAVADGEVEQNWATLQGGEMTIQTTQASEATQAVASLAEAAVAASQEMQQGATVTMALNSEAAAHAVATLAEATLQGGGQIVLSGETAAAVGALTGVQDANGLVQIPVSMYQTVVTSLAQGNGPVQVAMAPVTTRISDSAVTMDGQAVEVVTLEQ

O=C1c2ccccc2C(=O)c2cc(S(=O)(=O)O)ccc21
active: [8] 100 µM
inactive: [1] | [2] | [3] | [4] | [5] | [6] | [7] | [9]

O=C(OCCc1ccccc1)c1ccccc1
inactive: [1] | [2] | [10] | [11] | [12] | [4] | [5] | [6] | [13] | [8] | [9] | [14]

CC(C)=CCCC(C)=CC#N
inactive: [1] | [2] | [10] | [12] | [4] | [5] | [6] | [13] | [8] | [9] | [14]

O=C(OCc1ccccc1)c1ccc(O)cc1
inactive: [1] | [15] | [3] | [10] | [4] | [6] | [13] | [14]
active: [12] 158 µM | [8] 64.4 µM | [9] 125 µM

N#CC1(N)CCCCC1
inactive: [1] | [2] | [3] | [16] | [11] | [12] | [4] | [6] | [13] | [8] | [9] | [14]

Oc1ccc(-c2ccccc2)c(Cl)c1
active: [6] 33.4 µM | [8] 22.7 µM | [9] 52.3 µM
inactive: [1] | [2] | [3] | [11] | [4] | [5] | [13] | [7] | [14]

CC1(C)CCC[C@]2(C)[C@H]3CC(=O)O[C@]3(C)CC[C@@H]12
inactive: [1] | [15] | [3] | [11] | [4] | [5] | [13] | [9] | [14]
active: [8] 30.3 µM

Oc1ccccc1Cc1ccccc1O
active: [8] 40.7 µM | [9] 134 µM | [14] 100 µM
inactive: [1] | [2] | [10] | [11] | [4] | [6] | [13] | [7] | [17] | [18] | [19]

CCCCOC(=O)CCC(C)=O
inactive: [1] | [2] | [16] | [12] | [4] | [5] | [6] | [13] | [8] | [9]

Nc1ccc(C(=O)OCCCOC(=O)c2ccc(N)cc2)cc1
inactive: [1] | [15] | [16] | [4] | [5] | [6] | [13] | [7] | [8] | [9] | [14]

CCCCCCCCCCCCCC(=O)OC(C)C
inactive: [1] | [2] | [3] | [16] | [10] | [11] | [12] | [4] | [5] | [6] | [13] | [7] | [8] | [9] | [14]
